Compound activity deposited in PubChem by several laboratories.
In the library only some 3.5% were active in any assay of this set; here they are far more common.
GDH-TPI inh: GDH-TPI coupled enzyme inhibition counter-screen; 360,000 compounds, 1.2% hits; inhibition, % at 4.8 µM; GDH-TPI coupled enzyme counterscreen, NADH absorbance; in the data active means inhibition above about 30%
Rv3671c protease: inhibits the M. tuberculosis serine protease Rv3671c; P9WHR9; inhibition, % at 5.96 µM; 320,000 compounds, 0.048% hits; AID 2606; in the data active means inhibition above about 38%;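 further: extracellular domain of Rv3671c used as enzyme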
Mtb betalactam: beta-lactam sensitization of Mtb H37Rv; 330,000 compounds, 0.27% hits; M. tuberculosis H37Rv growth with meropenem, percent inhibition; inhibition, % at 25 µM; call rule not given here;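 further: growth measured after seven days incubation then overnight dye step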
Mtb FBA inh: Mtb fructose-bisphosphate aldolase inhibition; AID 588726; inhibition, % at 1 µM; 360,000 compounds, 2.3% hits; P9WQA3; purified M. tuberculosis FBA, fluorescence read-out; in the data active means inhibition above about 27%
UGM FP inh: inhibitors of M. tuberculosis UDP-galactopyranose mutase. purified UGM, fluorescence polarization probe displacement. P9WIQ1. AID 504406. 320,000 compounds, 0.06% hits. inhibition, % at 10 µM; in the data active means inhibition above about 10%, passing the limit was not always enough; inconclusive means no clear call, values can overlap the other calls
Target sequence (P9WIQ1 whole entry, looked up): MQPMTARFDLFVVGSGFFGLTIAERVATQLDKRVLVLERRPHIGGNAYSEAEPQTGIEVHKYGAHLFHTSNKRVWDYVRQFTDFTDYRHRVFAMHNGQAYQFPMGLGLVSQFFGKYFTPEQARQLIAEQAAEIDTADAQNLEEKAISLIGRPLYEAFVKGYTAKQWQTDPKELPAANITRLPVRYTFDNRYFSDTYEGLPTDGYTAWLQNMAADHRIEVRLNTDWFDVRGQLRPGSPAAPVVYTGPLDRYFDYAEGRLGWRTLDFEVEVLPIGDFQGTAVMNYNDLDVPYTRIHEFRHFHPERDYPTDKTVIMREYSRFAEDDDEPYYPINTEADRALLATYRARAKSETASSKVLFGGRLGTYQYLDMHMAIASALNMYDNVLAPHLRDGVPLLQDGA
A number is an active result; n = inactive; u = inconclusive; x = no result shown; + = active, no number.

SMILES | GDH-TPI inh | Rv3671c protease | Mtb betalactam | Mtb FBA inh | UGM FP inh
Nc1cc(Nc2ccc(Br)cc2)nc(N)n1 | n | n | n | n | n
Cc1sc2ncnc(N3CCN(Cc4ccccc4)CC3)c2c1-c1ccc(F)cc1 | n | n | n | n | n
N#Cc1c(SCc2ccc(Cl)cc2)sc(C(=O)c2ccccc2)c1N | n | n | n | n | n
CCN1C(C)=CC(=O)[C@@H](O)[C@H]1c1ccccc1Br | n | x | x | n | x
COc1ccc2nc(-c3cccc(N)c3)[nH]c2c1 | n | n | n | 176.8 | n
Cn1ccc2c(-c3ccc(C(=O)O)cc3)cc3c(c21)C1CCC3O1 (configuration not stated) | x | x | x | + | x
O=C(OCc1ccccc1C(F)(F)F)c1ccc(Br)c(S(=O)(=O)N2CCOCC2)c1 | n | x | x | n | x
O=C(CNC(=O)c1ccc(Cl)cc1Cl)OC1CCCCC1=O (configuration not stated) | n | n | n | n | n
COc1ccc(-c2cnnc(N/N=C/c3ccc(O)c(OC)c3)n2)cc1 | 54.6 | n | n | n | n
Cc1ccsc1C1Nc2ccccc2-c2nc3ccccc3n21 (configuration not stated) | n | n | n | 178.1 | n
CN(C)c1oc(-c2ccco2)nc1C#N | n | n | n | 127 | n
COc1ccc(NC(=O)CSc2nc(C(C)C)nc3c2c(=O)n(C)c(=O)n3C)c(OC)c1 | n | n | n | n | n
CNc1nc(-c2ccccc2)cc(C)c1S(C)(=O)=O | n | n | n | + | n
O=C(Nc1cccc(-c2cn3cccnc3n2)c1)c1ccc2c(c1)OCO2 | n | n | n | 134 | n
Cc1ccc2nc(-c3ccc(NC(=O)CN4CCN(c5ccccn5)CC4)cc3)sc2c1 | n | n | n | 39.9 | n
Cc1nc2ccccc2c(=O)n1NC(=O)c1cc(Br)ccc1Cl | n | n | n | n | n
COCCN1C=C(C(=O)OC)C(c2ccccc2Cl)C(C(=O)OC)=C1 | n | n | n | + | n
COc1cccc(C2=N/C(=C\N(C)C)C(=O)O2)c1 | 37 | n | n | n | n
COc1cc(NC(=O)CSc2nc(C)c(C)c(C)n2)cc(OC)c1 | n | n | n | n | n
CCOc1ccc(C2c3[nH]c4ccccc4c3CCN2CCCn2cccn2)cc1 (configuration not stated) | n | n | n | n | n
COc1cccc(Nc2ncc(C(=O)O)c3ccccc23)c1 | 36 | n | n | n | n
Nc1ccccc1C(=O)N=Nc1[nH]c(N)c2ccccc12 | n | n | n | n | n
Cc1ccc2nc(-c3ccc(NS(=O)(=O)c4c(C)n(C)c(=O)n(C)c4=O)cc3)sc2c1 | n | n | n | n | n
C[C@@H]1CN([C@H](C)CO)C(=O)CCCn2nncc2CO[C@@H]1CN(C)S(C)(=O)=O | n | x | x | n | x
COc1ccc(C(=O)CN2CCN(CCN3C(=O)c4cccc5cccc(c45)C3=O)CC2)cc1 | 46 | n | n | n | n
SMILES | GDH-TPI inh | Rv3671c protease | Mtb betalactam | Mtb FBA inh | UGM FP inh
CC1(C)C=C(c2ccc(C=O)s2)CC(C)(C)N1 | 39.5 | n | n | n | n
O=C(NCc1cccc(C(F)(F)F)c1)c1csc(COCCO)n1 | n | x | x | n | x
COc1ccccc1-n1cnnc1SCC(=O)NCC1CCCO1 (configuration not stated) | n | n | n | n | n
O=c1[nH]cccc1-c1nc2ccccc2n1Cc1ccc(F)cc1 | n | n | n | 172.5 | n
Cc1cccc(S(=O)(=O)Nc2ccc(-c3nc4ccc(C)cc4s3)cc2)c1 | n | n | n | + | n
CCOc1cc(C(=O)NCc2ccc3c(c2)OCO3)cc(OCC)c1OCC | n | n | n | n | n
O=C(c1cccc(Br)c1)N1CCN(c2ccc(N3CCOCC3)nn2)CC1 | n | n | n | n | n
CCNC(=O)c1ccc(C23CC4CC(CC(C4)C2)C3)o1 | n | n | n | n | n
COc1ccc(CCC(=O)NC2CCC(C)CC2)cc1 (configuration not stated) | n | n | n | n | n
C[C@@H]1CN([C@H](C)CO)C(=O)CCCn2nncc2CO[C@@H]1CN(C)C(=O)c1cc(-c2ccccc2)on1 | n | x | x | n | x
Cc1cc(S(=O)(=O)Nc2ccccc2C(=O)O)ccc1Cl | n | n | n | n | n
CCOc1cc(/C=C2\NC(=O)NC2=O)cc([N+](=O)[O-])c1O | 32 | n | n | n | n
CCOC(=O)c1nc(-c2ccccc2)oc1N(C)C | n | n | n | 131 | n
CCOc1ccc(-c2c(C(=O)N/N=C/c3ccc(C)s3)nnn2-c2nonc2N)cc1 | 37 | n | n | n | n
Cc1cc(NS(=O)(=O)c2ccc(NC(=O)c3ccc([N+](=O)[O-])s3)cc2)nc(C)n1 | 31.2 | n | n | n | n
COc1cccc(C2NC(=S)NC3=C2CCc2ccccc23)c1 (configuration not stated) | n | n | n | n | n
Cc1nn(C)cc1/C=C/C(=O)c1cccs1 | n | n | n | n | n
O=C(O)c1cccc(CN2C(=O)S/C(=C/c3cccc([N+](=O)[O-])c3)C2=O)c1 | 44 | n | n | n | n
O=C(c1ccc(=O)oc1)N1CCN(C(c2ccccc2)c2ccccc2)CC1 | 39 | n | n | n | n
Cc1ccc(S(=O)(=O)N2CCC[C@H]2C(=O)OCc2cc(=O)oc3cc(C)ccc23)cc1 | n | n | n | n | x
Cc1ccc(CNC(=O)c2ccccc2NS(=O)(=O)c2ccc(Cl)nc2)cc1 | n | n | n | n | n
Cc1nn(-c2ccccc2)c(C)c1-c1cc(C(=O)N/N=C/c2ccc(O)cc2)[nH]n1 | 44 | n | n | n | n
O=C(CCCN1C(=O)c2cccnc2C1=O)Nc1ccc(F)cc1Cl | n | n | n | + | n
Oc1ccccc1CNCCCN1CCOCC1 | n | n | n | n | n
COc1ccccc1OCCSc1nc2ccccc2n1CC(N)=O | n | n | n | n | n
SMILES | GDH-TPI inh | Rv3671c protease | Mtb betalactam | Mtb FBA inh | UGM FP inh
COc1cc(C(C#N)N2CCOCC2)ccc1O (configuration not stated) | 36.8 | n | n | n | n
O=[N+]([O-])c1cc(CN2CCC(O)CC2)ccc1Cl | n | n | n | n | n
CCc1ccc2c(CN3CCN(S(=O)(=O)c4ccc5c(c4)OCCO5)CC3)cc(=O)oc2c1 | n | n | n | n | n
COc1ccc(-c2cc(=O)oc3c(C)c(OCC(=O)N[C@@H](Cc4ccc(O)cc4)C(=O)O)ccc23)cc1 | n | n | n | n | n
Oc1ccc(/C=N/Nc2nc(N3CCCC3)nc(N3CCCC3)n2)cc1O | n | n | n | n | n
c1ccc(-c2nc3c4ccccc4ccn3c2CN2CCOCC2)cc1 | n | n | n | n | n
COc1ccc(CC(=O)c2ccc(O)cc2O)cc1 | 43.1 | n | n | n | n
CN(C)c1ccc(C(=O)N=c2sccn2C)cc1[N+](=O)[O-] | 38 | n | n | n | n
Cc1[nH]n(-c2ccc([N+](=O)[O-])cc2)c(=O)c1C=NCCc1ccc(S(N)(=O)=O)cc1 | n | n | n | n | n
COc1cccc(Nc2ccccc2C(=O)O)c1 | n | n | n | n | n
O=C1c2cc(O)c(O)cc2OC(c2ccc(O)c(O)c2)C1O (configuration not stated) | 32 | x | x | n | x
Cc1cc(C)cc(NC(=O)c2cc3c(=O)n4ccccc4nc3s2)c1 | n | n | n | n | n
